Consider 40 compounds from PubChem BioAssay (NCI).

Molecules are shown by their SMILES. About 83,000 compounds went through this panel and 20% of them were active in at least one assay; those are over-represented in the sample as a whole.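 Compound tested at a single concentration for 48 hours in 96-well plates; a percent growth value below 10 was scored as active.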 The source made the active and inactive calls.

The test relates to NCI-H460 lung. The test can be described thus: NCI-60 one-dose screen, 48 h (100 = growth as untreated, 0 = no growth, -100 = all killed). Conditions: 10 µM unless noted. On the procedure: Growth inhibition of the NCI-H460 human Non-Small Cell Lung tumor cell line is measured as a screen for anti-cancer activity. Cells are grown in 96 well plates and exposed to the test compound for 48 hours. Compounds are tested at a single concentration, which is 10^-5 M for most compounds. The reported endpoint is percent growth (GI% or GIPRCNT), where numbers from 0 - 100% represent growth inhibition, and numbers from -100% - 0 represent cell death. For example, a value of 40 represents 60% growth inhibition. A value of 0 means no net growth occurred over the course of the experiment. A value of -40 indicates 40% of cells at the beginning of the experiment died by the end of the experiment. A value of -100 means all cells are dead at the end of the experiment.
NCI-60 Human Tumor Cell Lines Screen was performed using the standard one-dose NCI protocol, which is described in more detail at https://dtp.cancer.gov/discovery_development/nci-60/default.htm.
Compounds with GIPRCNT values below 10 were considered active. Activity score was based on GIPRCNT using the following formula: […]
Score is 0 for GIPRCNT values of 100 or above, 50 for GIPRCNT values of 0, and 100 for GIPRCNT values of -100.
In the case of `CCOC(=O)CC(=O)OC`, the growth is 101% (inactive).

`COc1ccc(-c2cc3c(OC)c(OC)c(OC)cc3oc2=O)cc1`: the growth was 13.8% (inactive). The same measure for `CCCCCCCC/C=C/CCCCCCCC1=NC(C)(C)CN1C(C)(C)CO`: -86.4% (active); for `CCc1cnc(=S)n(-c2ccccc2)c1`: 116% (inactive). As to `COc1ccc(C2C=C(c3ccc(N)cc3)N=C3SC=CN32)cc1OC` (stereo not given), the growth was 116% (inactive).

`COC(OC)c1ccccc1`: the growth was 117% (inactive).

In the case of `CN(C)CCCC(C#N)c1ccccc1` (stereo not given), the growth is 116% (inactive). Turning to `Cc1nn(-c2ccc(Cl)cc2)c2ncnc(N/N=C/c3cccc([N+](=O)[O-])c3)c12`, the growth is 77.8% (inactive). For the compound `NC(=O)c1c(NC(=S)Nc2ccc(OC(F)(F)F)cc2)sc2c1CCC1(C2)OCCO1`, the growth was 99.1% (inactive). `O=c1ccn(-c2ncnc3nc[nH]c23)cc1`: the growth is 113% (inactive).

Take `COc1cc(C2CC(c3ccc4c(c3)OCO4)=NN2C(C)=O)cc(OC)c1OC` (stereo not given): the growth is 10.7% (inactive).

As to `Cc1nc2ncccc2nc1Nc1ccc(S(=O)(=O)Nc2ccccn2)cc1`, the growth is 106% (inactive). On to `O=[N+]([O-])c1ccc(Sc2ncccn2)c([N+](=O)[O-])c1`, for which the growth was 95.4% (inactive). As to `COc1ccc(-c2cnnn2-c2nonc2-n2cccc2)cc1OC`, the growth was 40.7% (inactive). The result for `CCOC(=O)c1ccc(NC(=O)N2CC(C)OC(C)C2)cc1` (stereo not given) reads 104% (inactive).

`O=C(CN1CCN(c2cc3c(cc2F)c(=O)c(C(=O)N/N=C/c2ccccc2O)cn3C2CC2)CC1)N/N=C\c1ccccc1O`: the growth is 0.87% (active). For `CCN(CC)CCOc1ccc(/C(=C(/C)c2ccccc2)c2ccc(OC(C)=O)cc2)cc1`, the growth is 107% (inactive). For the compound `Clc1cc(Cl)c2nc(-c3ccc(-c4ccc(/C=N/NC5=NCCN5)cc4)s3)cn2c1`, the growth was 98.8% (inactive). `COc1ccc(-c2ccc(C)n2-c2ccc(-c3nc4ccccc4s3)cc2)cc1`: the growth is 88.8% (inactive). On to `CC(C)CSc1nc(NN)c(C#N)c(-c2ccccc2)n1`, for which the growth was 97.4% (inactive). The same measure for `Clc1cc2c(nn1)Nc1ccccc1S2`: 99.2% (inactive); for `COc1cc(/C=N\NC(=O)CN2CCN(c3cc4c(cc3F)c(=O)c(C(=O)N/N=C/c3cc(OC)c(OC)c(OC)c3)cn4C3CC3)CC2)cc(OC)c1OC`: -23.3% (active); for `CC(=O)Nc1ccc(/C=C/C(=O)c2ccccc2)cc1`: 105% (inactive). For the compound `COc1ccc(Cn2cc3c(c2-c2cc(OC)c(OC)c(OC)c2)CCc2cnoc2-3)cc1`, the growth is 4.4% (active). Regarding `O=[N+]([O-])c1cccc(-c2nc3sccn3c2-c2ccnc(NCCCNS(=O)(=O)c3ccc(C(F)(F)F)cc3)n2)c1`, the growth is 40.2% (inactive). `CC(=O)c1cc2c(N)c(C(=O)Nc3cccc4c3OCCO4)sc2nc1C`: the growth was 82.1% (inactive). In the case of `COc1ccc2c(c1)C(c1cc(OC)c3c(c1)OCO3)C1=C(COC1=O)N2` (stereo not given), the growth is 6.63% (active). With `Clc1ccc(-c2nc3ccccc3s2)cc1Cl`, the growth was 96.4% (inactive). Take `COc1cc2c(cc1OCCCCCn1c3ccccc3c3ccccc31)N=C[C@@H]1CCCN1C2=O`: the growth is -84.3% (active). Take `COC(=O)c1cc(=O)nc(N/N=C/c2ccco2)s1`: the growth was 106% (inactive). In the case of `CCOC(=O)c1cn2c3c(cccc3c1=O)C(=O)/C(=C/c1cccc(Cl)c1Cl)C2`, the growth was 107% (inactive). `CN(C)c1nc2c(N)ncnc2n1C1OC(CO)C(O)C1O` (stereo not given): the growth was 121% (inactive).

Regarding `Cc1ccc(C(=O)C2=Cc3cc4ccccc4n3Cc3cnnn32)cc1`, the growth was 108% (inactive). The same measure for `CN(C)CC(C(=O)c1ccccc1)c1ccccc1` (stereo not given): 79.5% (inactive). The same measure for `NC1=NC(SCc2ccccc2CCl)c2ncn(Cc3ccccc3CCl)c2N1` (stereo not given): 80.7% (inactive). As for `C=C1CCC2C(C)(CO)C(O)CCC2(C)C1C/C=C1/C(=O)OCC1Oc1ccccc1C` (stereo not given), the growth was 104% (inactive). As to `COc1ccc2c(c1)[nH]c(=O)c1c3cc(C)c(C)cc3cn21`, the growth was -16.4% (active). `COc1ccc(CCNC2=CC(=O)CCC2)cc1OC`: the growth was 111% (inactive). For the compound `CC[N+](CC)=c1cc2oc3cc(N(C)C)ccc3nc-2cc1C`, the growth was 36.4% (inactive).

Consider `CCOC(=O)c1c(NS(=O)(=O)c2ccc(C)cc2)sc2c1CCC1(C2)OCCO1`, for which the growth is 100% (inactive).
